# Test results reported in the supplement of paper PMC8728848.
# This excerpt belongs to a sample that is enriched for the strongest signals.
# Columns and labels:
# Assay in all cases: glycan array binding signal (z-score within array); higher = stronger binding
# Conditions in all cases: glycan notation: IUPAC condensed, linker removed
# Gal3S4S(b1-4)GlcNAc = biological target: Gal3S4S(b1-4)GlcNAc
# Method in brief: (§1)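 Arrays were curated from the Consortium for Functional Glycomics database, 3228 in total, and kept only where the protein sequence was available. Binding is expressed as a within-array Z-score. This score was averaged across arrays of the same protein sequence at different concentrations or buffers and across linkers, and negative values can be read as non-binding.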
# Gal4S(b1-4)GlcNAc = biological target: Gal4S(b1-4)GlcNAc
# Method in brief: as §1
# [1] = biological target: GalNAc(b1-3)Gal(a1-4)Gal(b1-4)GlcNAc
# Method in brief: as §1
# [2] = biological target: GalNAc3S(b1-4)[Fuc(a1-3)]GlcNAc
# Method in brief: as §1
# GalNAc4S6S(b1-4)GlcNAc = biological target: GalNAc4S6S(b1-4)GlcNAc
# Method in brief: as §1
# Glc(a1-4)Glc = biological target: Glc(a1-4)Glc
# Method in brief: as §1
# GlcA(b1-3)GlcNAc = biological target: GlcA(b1-3)GlcNAc
# Method in brief: as §1
# [3] = biological target: GlcNAc(a1-4)Gal(b1-4)GalNAc
# Method in brief: as §1
# [4] = biological target: GlcNAc(a1-4)Gal(b1-4)GlcNAc(b1-3)Gal(b1-4)GlcNAc
# Method in brief: as §1
# [5] = biological target: GlcNAc(b1-3)Gal(b1-4)GlcNAc(b1-3)Gal(b1-4)GlcNAc(b1-3)Gal(b1-4)GlcNAc(b1-2)Man(a1-3)[GlcNAc(b1-3)Gal(b1-4)GlcNAc(b1-3)Gal(b1-4)GlcNAc(b1-3)Gal(b1-4)GlcNAc(b1-2)Man(a1-6)]Man(b1-4)GlcNAc(b1-4)[Fuc(a1-6)]GlcNAc
# Method in brief: as §1
# [6] = biological target: GlcNAc(b1-3)Gal(b1-4)GlcNAc(b1-3)Gal(b1-4)GlcNAc(b1-3)Gal(b1-4)GlcNAc(b1-3)Gal(b1-4)GlcNAc(b1-2)Man(a1-3)[GlcNAc(b1-3)Gal(b1-4)GlcNAc(b1-3)Gal(b1-4)GlcNAc(b1-3)Gal(b1-4)GlcNAc(b1-3)Gal(b1-4)GlcNAc(b1-2)Man(a1-6)]Man(b1-4)GlcNAc(b1-4)[Fuc(a1-6)]GlcNAc
# Method in brief: as §1
# [7] = biological target: GlcNAc6S(b1-3)Gal(b1-4)GlcNAc
# Method in brief: as §1
# [8] = biological target: Man(a1-3)[Man(a1-6)]Man(a1-6)[Man(a1-3)]Man(b1-4)GlcNAc(b1-4)GlcNAc
# Method in brief: as §1
# [9] = biological target: Man(a1-3)[Man(a1-6)]Man(b1-4)GlcNAc(b1-4)GlcNAc
# Method in brief: as §1
# [10] = biological target: Neu5Ac(a2-3)Gal(b1-3)GalNAc6S
# Method in brief: as §1
# [11] = biological target: Neu5Ac(a2-3)Gal(b1-4)GlcNAc(b1-2)Man
# Method in brief: as §1
# [12] = biological target: Neu5Ac(a2-3)Gal(b1-4)GlcNAc(b1-2)[Neu5Ac(a2-3)Gal(b1-4)GlcNAc(b1-4)]Man(a1-3)[GlcNAc(b1-4)][Neu5Ac(a2-3)Gal(b1-4)GlcNAc(b1-2)[Neu5Ac(a2-3)Gal(b1-4)GlcNAc(b1-6)]Man(a1-6)]Man(b1-4)GlcNAc(b1-4)GlcNAc
# Method in brief: as §1
# [13] = biological target: Neu5Ac(a2-3)Gal(b1-4)GlcNAc(b1-2)[Neu5Ac(a2-3)Gal(b1-4)GlcNAc(b1-6)]Man(a1-6)[Neu5Ac(a2-3)Gal(b1-4)GlcNAc(b1-2)Man(a1-3)]Man(b1-4)GlcNAc(b1-4)GlcNAc
# Method in brief: as §1
# [14] = biological target: Neu5Ac(a2-3)Gal(b1-4)GlcNAc(b1-6)GalNAc
# Method in brief: as §1
# [15] = biological target: Neu5Ac(a2-6)Gal(b1-4)GlcNAc
# Method in brief: as §1
# [16] = biological target: Neu5Ac(a2-6)Gal(b1-4)GlcNAc(b1-2)Man(a1-3)[Neu5Ac(a2-3)Gal(b1-4)GlcNAc(b1-2)Man(a1-6)]Man(b1-4)GlcNAc(b1-4)GlcNAc
# Method in brief: as §1
# [17] = biological target: Neu5Ac(a2-6)Gal(b1-4)GlcNAc(b1-2)Man(a1-6)[Gal(b1-4)GlcNAc(b1-2)Man(a1-3)]Man(b1-4)GlcNAc(b1-4)GlcNAc
# Method in brief: as §1
# [18] = biological target: Neu5Ac(a2-6)Gal(b1-4)GlcNAc(b1-3)Gal(b1-3)GlcNAc
# Method in brief: as §1
# [19] = biological target: Neu5Ac(a2-6)GlcNAc(b1-4)GlcNAc(b1-4)GlcNAc
# Method in brief: as §1
# [20] = biological target: Neu5Ac(a2-8)Neu5Ac(a2-8)Neu5Ac(a2-3)[GalNAc(b1-4)]Gal(b1-4)Glc
# Method in brief: as §1
binder,measurement,setting,value
GS7807E-bfa-538-23-538 (Bacteroides fragilis) (protein) TDSFESFNTNEAGFDNDSKKQDFNYYGIPLGIIQQGIYFNYDWGSGKNWPFQTMQNLGADLFSGYVHDFNPFNEGKNNSTYYMMDGWNGSTWDNTYGYIMPEVQKSETINEKDNIGFFGITKILKVELMHRLSDLYGPIVYTQFGSKTGSTPDTQQEAYKAFFNDLDTGIAKIREYQKANPDIESFAKFDILMPQGKRTFSEWIRFANSLRLRLAVRIAMADSKLAVAEAQKALTDEEGLLEGNDEVVAVSTSSGYTNPFGEINKAWGEVFMNANMESLLVGYEDPRMEKYFDKATGSDATSLIDYKGTYKGIRQGTGFSHKNYNGHSKSTITQQTDAVLMTPAEVWFLRAEAALRGWSSESVKDCYEKGVKASFAQWGAAGAEAYLESDRKPSDYVDAFKAANNVKAVNTLTPKWDDAAGNEDKLGRIITQKWLAMFPEGGEAWAEQRRTGYPRLFPVLVNQSEGTVDTNLGPRRLNFFVGIKTTNPEQYTQLVNALGGIDNCGTRLWWDTGRNF,glycan array binding signal (z-score),Gal3S4S(b1-4)GlcNAc,-0.693
same,glycan array binding signal (z-score),Gal4S(b1-4)GlcNAc,-0.708
same,glycan array binding signal (z-score),[1],-0.246
same,glycan array binding signal (z-score),[2],3.75
same,glycan array binding signal (z-score),GalNAc4S6S(b1-4)GlcNAc,-0.65
same,glycan array binding signal (z-score),Glc(a1-4)Glc,-0.685
same,glycan array binding signal (z-score),GlcA(b1-3)GlcNAc,-0.585
same,glycan array binding signal (z-score),[3],-0.527
same,glycan array binding signal (z-score),[4],-0.642
same,glycan array binding signal (z-score),[5],-0.408
same,glycan array binding signal (z-score),[6],-0.491
same,glycan array binding signal (z-score),[7],3.84
same,glycan array binding signal (z-score),[8],3.45
same,glycan array binding signal (z-score),[9],-0.656
same,glycan array binding signal (z-score),[10],-0.669
same,glycan array binding signal (z-score),[11],2.92
same,glycan array binding signal (z-score),[12],-0.734
same,glycan array binding signal (z-score),[13],0.242
same,glycan array binding signal (z-score),[14],0.432
same,glycan array binding signal (z-score),[15],-0.395
same,glycan array binding signal (z-score),[16],-0.678
same,glycan array binding signal (z-score),[17],3.21
same,glycan array binding signal (z-score),[18],-0.187
same,glycan array binding signal (z-score),[19],-0.677
same,glycan array binding signal (z-score),[20],2.93
